The values below come from ChEMBL document CHEMBL5308541, “MAIP: An Open-Source Tool to Enrich High-Throughput Screening Output and Identify Novel, Druglike Molecules with Antimalarial Activity” (ACS Med Chem Lett, 2023).

Structures are written as SMILES. Hit rate of the full screen: of about 150,000 compounds, about 540 (0.36%) showed an effect of 50% or more. The sample holds strong results, similar compounds and a random draw of the others, so the mix is not that of the screen.

For this assay, the system named is Plasmodium falciparum. The assay can be described thus: Primary screen in NF54 nanoGlo assay, in single point, at 2uM, 72h; a lower Z score goes with more inhibition. The assay is classed as functional, Erythrocyte. As to conditions: timepoint 72 hour.
One may read the % Inhibition as the change of the read-out against control, counted positive when it falls. As to `CC(C)CCOc1ccc2[nH]c(-c3cc(N4CCC[C@@H]4CS(C)(=O)=O)ccn3)cc2c1`, the “% Inhibition” value was 97% and the Z score is on record as -20.97.

`CCOc1cc2nccc(N3C[C@H]4CN(C)C[C@H]4C3)c2cc1OCC`: the “% Inhibition” value was 99% and the Z score was -21.22.

`O=C1c2cccc3cccc(c23)C(=O)N1CCc1nc2ccccc2s1`: the “% Inhibition” value is listed as -1% and the Z score was 0.09.

As to `COCC(O)CN1CCC(NC2CCCNc3ccccc32)CC1` (stereo not given), the “% Inhibition” value is -7% and the Z score is reported as 1.28.

In the case of `O=C(c1cc(-c2ccccc2)[nH]n1)N1CCC(c2nc3cc(C(F)(F)F)ccc3s2)CC1`, the “% Inhibition” value was 3% and the Z score is -0.4.

`O[C@H]1CCN(Cc2ccccc2CNc2cccc(-n3ccnc3)n2)C1`: the “% Inhibition” value is 94% and the Z score was -14.28.

As for `O[C@@H]1CCCCC[C@H]1Nc1cccc(-n2ccnc2)n1`, the “% Inhibition” value is given as -11% and the Z score came to 1.62.

Take `CCN1CCC[C@H](Nc2cccc(-n3ccnc3)n2)C1`: the “% Inhibition” value is recorded as 46% and the Z score is -6.91.

Take `CCn1nc(C(C)C)cc1C(=O)Nc1ccc(CC(=O)NC2CC2)cc1`: the “% Inhibition” value is 3% and the Z score is on record as -0.75.

As to `Cc1cc(=O)[nH]c(-n2nc(C)cc2NC(=O)C(=O)N2CCC[C@H](C)C2)n1`, the “% Inhibition” value is on record as 4% and the Z score is -0.54.

Take `Cc1cc(=O)[nH]c(-n2nc(C)cc2NC(=O)[C@H](C)n2nc3c(cc2=O)CCC3)n1`: the “% Inhibition” value is -7% and the Z score came to 1.4.

`COC(=O)c1cn(CCNc2ccnc3cc(Cl)ccc23)cc2c(O)nnc1-2`: the “% Inhibition” value is reported as 97% and the Z score was -19.19.

As to `Nc1cc(N2CCC(c3nc4cc(F)ccc4[nH]3)CC2)nc(N2CCOCC2)n1`, the “% Inhibition” value is given as 52% and the Z score is on record as -10.32.

Consider `Nc1cc(N2CCC(N3CCc4ccccc4C3)CC2)nc(N2CCOCC2)n1`, for which the “% Inhibition” value is listed as 5% and the Z score was -0.91.

Take `Cc1cc(NC[C@H](O)COc2ccc(F)cc2)nc2ccccc12`: the “% Inhibition” value came to 68% and the Z score is -11.87.

With `Cn1nnc(C(=O)N2CCCCC23CCCCCC3)n1`, the “% Inhibition” value is recorded as 64% and the Z score was -13.81.

Take `CCN1C[C@H](Nc2nc(C)nc3sccc23)[C@@H](OC)C1`: the “% Inhibition” value was found to be 99% and the Z score is recorded as -21.25.

In the case of `COc1ccc(C(O)CNC2CCc3ccc(F)cc32)cc1` (stereo not given), the “% Inhibition” value was found to be 0% and the Z score came to 0.04.

In the case of `CN(C)C1CCN(CCN[C@H]2CCc3ccc(F)cc32)CC1`, the “% Inhibition” value turned out to be 87% and the Z score is -15.32.

Take `Cc1cnccc1NCCNc1nc(C(C)(C)C)nc2c1cnn2C`: the “% Inhibition” value was 20% and the Z score is given as -3.05.

For `Cc1cc(=O)n(CCN2CCN(C(=O)c3ccc[nH]3)CC2)c(=O)[nH]1`, the “% Inhibition” value was -9% and the Z score is 1.92.

Turning to `COc1ccc2cc(-c3cc(N)ccn3)[nH]c2c1`, the “% Inhibition” value was found to be 54% and the Z score is -11.7.

As to `Cc1cc(NCCCN2CCC(C(=O)O)CC2)nc2ccccc12`, the “% Inhibition” value was -15% and the Z score came out at 2.33.

With `NC(=O)[C@H]1CCCN(CCCNc2cc(C(F)(F)F)nc(N3CCCC3)n2)C1`, the “% Inhibition” value was -5% and the Z score was determined as 0.88.

`COc1ccc2c(C)cc(NCCCN3CCC[C@H](C(N)=O)C3)nc2c1`: the “% Inhibition” value is given as 57% and the Z score is listed as -8.7.

For `c1ccc(CN2CCC(CCNC[C@@H]3CCCN4CCCC[C@H]34)CC2)cc1`, the “% Inhibition” value came out at 57% and the Z score is -10.03.

For `Fc1ccc(-n2cc(CNCCC3CCN(c4ccncc4)CC3)cn2)cc1`, the “% Inhibition” value was found to be 91% and the Z score is -15.93.

In the case of `c1ccc2c(CNCCC3CCN(c4ccncc4)CC3)csc2c1`, the “% Inhibition” value is recorded as 80% and the Z score was -17.16.

`CCN1CCN(c2ccccc2CNCCC2CCN(C)CC2)CC1`: the “% Inhibition” value amounted to 27% and the Z score was -4.06.

Regarding `CN1CCN(CC[C@H]2CCCCN2Cc2cnn(-c3ccc(F)cc3)c2)CC1`, the “% Inhibition” value is recorded as 3% and the Z score is -0.51.

As to `Fc1ccc2c(CCNCc3cnn(-c4ccccc4)c3)c[nH]c2c1`, the “% Inhibition” value was -3% and the Z score was 0.71.

Take `Cc1cccc2c(-c3ccc(N4CCN(C)CC4)nn3)c[nH]c12`: the “% Inhibition” value is on record as -16% and the Z score is recorded as 2.75.

For `CNC(=O)CN1CCC(Nc2ncnc3ccc(C(C)C)cc23)CC1`, the “% Inhibition” value is recorded as 2% and the Z score is -0.48.

For the compound `COc1ccc2[nH]cc(C3=CCN(c4ccc5nnc(-c6ccccc6F)n5n4)CC3)c2c1`, the “% Inhibition” value came to 51% and the Z score is recorded as -8.85.

Consider `Fc1ccccc1-c1nnc2ccc(NCc3ccccc3OC3CCCC3)nn12`, for which the “% Inhibition” value is reported as -5% and the Z score is 0.8.

Regarding `CCCc1cccc(CNC2CCN(C3CCN(C)CC3)CC2)c1`, the “% Inhibition” value is 76% and the Z score is reported as -16.27.

In the case of `C[C@@H](CNC1CCN(C2CCN(C)CC2)CC1)c1cccc(Cl)c1`, the “% Inhibition” value is 97% and the Z score is on record as -17.23.

Turning to `Cc1cccc([C@@H](C)CNC2CCN(CCN3CCOCC3)CC2)c1`, the “% Inhibition” value is -4% and the Z score is 0.67.

As to `FC(F)(F)Oc1cccc(CNC2CCN(C3CC3)CC2)c1`, the “% Inhibition” value is recorded as -13% and the Z score is 2.24.

Regarding `CN1CCC(N2CCC(NCc3cccc4nsnc34)CC2)CC1`, the “% Inhibition” value amounted to 14% and the Z score is -2.08.

For `Cn1cc(-c2cncc(C(=O)NC3CCN(c4cccc(F)c4)CC3)c2)cn1`, the “% Inhibition” value was 50% and the Z score is -10.8.

`Cc1cc(N2CC3COCCC3(C(=O)O)C2)nc2ccc(F)cc12` (stereo not given): the “% Inhibition” value turned out to be 76% and the Z score is -13.26.

On to `O=C(c1cccc(OCCc2ccccc2)c1)N1CC2COCCC2(C(=O)O)C1` (stereo not given), for which the “% Inhibition” value is recorded as -3% and the Z score came to 0.52.

As to `Cc1sc2nc(-c3ccccn3)nc(NCCc3nccn3C)c2c1-c1ccccc1`, the “% Inhibition” value is 71% and the Z score is on record as -14.01.

As to `CCN1CCN(CC2CN(C/C=C/c3ccc(OC)cc3)CC2CO)CC1` (stereo not given), the “% Inhibition” value is recorded as -3% and the Z score is on record as 0.7.

Consider `O=C1CN(C2CCN(CC3CCCCC3)CC2)[C@]2(CCOC2)CN1Cc1ccccc1`, for which the “% Inhibition” value was -8% and the Z score is on record as 1.39.

`Brc1ccc2[nH]c3c(c2c1)CCCC3NC1CCc2[nH]cnc2C1` (stereo not given): the “% Inhibition” value is given as 98% and the Z score is reported as -19.51.

As for `CN(C)C1(CNc2nc(C(F)(F)F)nc3cc4c(cc23)OCO4)CCCCCC1`, the “% Inhibition” value was 54% and the Z score is given as -8.21.

For `CN(C)C1(CNc2nc(C(F)(F)F)nc3cc(F)ccc23)CCCCCC1`, the “% Inhibition” value is 61% and the Z score is on record as -9.21.

For `CN(C)c1nc(N2CCC(N3CCN(CCO)CC3)CC2)ncc1F`, the “% Inhibition” value is reported as -1% and the Z score is 0.13.

Take `Cc1ccccc1CN1CCC(CNc2c3c(nc4ccccc24)CCC3)CC1`: the “% Inhibition” value is given as 94% and the Z score is -16.23.

For `C[C@@H](c1cccc(-c2nccc3ncccc23)c1)N1CCCC1`, the “% Inhibition” value is recorded as -7% and the Z score was 1.08.

On to `Cc1cc(N2CCC(NCCCN3CCCc4ccccc43)CC2)nc(N)n1`, for which the “% Inhibition” value worked out at 53% and the Z score was -8.02.

Take `Cc1cc(N2CCC(NCCc3cnn(-c4ccccc4)c3)CC2)nc(N)n1`: the “% Inhibition” value is -2% and the Z score came out at 0.43.

With `Cc1ccc2nc(CCCNC3CCN(c4cc(C)nc(N)n4)CC3)oc2c1`, the “% Inhibition” value stood at 40% and the Z score was -6.03.
